Compound activity (PubChem)
This is one part of a sample in which hits are shown more often than they occur.
VDR inhibitor: inhibitors of human vitamin D receptor; P11473; VDR-SRC2-3 peptide fluorescence polarization, 2 h; Potency, µM, usual class: inhibitors; hit rate 0.93% among 400,000; AID 504847
Target sequence (P11473 whole entry, looked up): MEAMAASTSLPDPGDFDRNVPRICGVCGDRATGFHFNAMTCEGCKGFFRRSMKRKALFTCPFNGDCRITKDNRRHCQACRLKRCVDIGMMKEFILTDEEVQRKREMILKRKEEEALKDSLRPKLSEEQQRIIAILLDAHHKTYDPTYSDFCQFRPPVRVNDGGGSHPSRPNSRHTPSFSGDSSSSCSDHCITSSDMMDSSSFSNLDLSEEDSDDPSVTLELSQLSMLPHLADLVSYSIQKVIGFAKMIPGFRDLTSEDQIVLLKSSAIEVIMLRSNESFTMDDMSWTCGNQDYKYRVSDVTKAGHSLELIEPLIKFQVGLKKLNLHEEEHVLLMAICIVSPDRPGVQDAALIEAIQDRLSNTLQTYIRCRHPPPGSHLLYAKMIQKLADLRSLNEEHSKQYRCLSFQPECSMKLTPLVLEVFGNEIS
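Reagent solutions, kept cold and dark, are dispensed first; compounds are then pinned in at 23 nl, plates briefly spun, and incubated 2 h at ambient temperature. Inhibition of VDR–SRC2-3 peptide binding is read by fluorescence polarization.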
12-LOX inh: blocks human arachidonate 12S-lipoxygenase. P18054. purified 12hLO, xylenol orange hydroperoxide absorbance. Potency, µM (titrated, usually from 108 µM), usual class: inhibitors. hit rate 1.1% among 580,000
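Purified human 12hLO at 150 nM in 25 mM Hepes, 0.01% Triton X-100, pH 7.0, preincubated 15 min at room temperature with compound. Reaction started with 40 uM arachidonic acid, 30 min at room temperature. Hydroperoxide measured by Fe-xylenol orange, 573/405 nm absorbance ratio.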
Sfp inh: inhibitors of Bacillus subtilis Sfp phosphopantetheinyl transferase | Q9F4F7 | Biochemical Sfp PPTase activity, qHTS | Potency, µM, most hits filed as inhibitors | hit rate 3.5% among 310,000 | AID 1490;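 further: the enzyme is Sfp with the accession as filed and its product quenches rhodamine fluorescence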
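After 15 min at room temperature with compound, 15 nM Sfp received 5 uM rhodamine-CoA plus 12.5 uM BHQ-2-ybbR (50 mM Hepes pH 7.6, 10 mM MgCl2). Rate came from the fluorescence difference over 30 min, ex 525/em 598 nm.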
Glioma ERSR ind: induces the endoplasmic reticulum stress response in human glioma cells | U87-MG GRP78 promoter luciferase reporter, 16 h | Potency, µM, usual class: activators | hit rate 0.02% among 420,000 | AID 602332; further: series mostly up to about 76 µM; nearly all actives have a fitted effect of over 35% in size
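ERSR induction read as luciferase luminescence (Bright-Glo, 10 min at room temperature) in stably transfected human U87-MG glioma cells exposed to compounds for 16 h, using GRP78 as sensor.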
G9a inh: blocks human histone lysine methyltransferase G9a | G9a H3K9 monomethylation, AlphaScreen, 2 h | Potency, µM (doses to about 102 µM), most hits filed as inhibitors | hit rate 8.8% among 350,000 | AID 504332; further: nearly all actives have a fitted effect of over 75% in size
Target sequence (Q96KQ7 913-1193 limits assumed): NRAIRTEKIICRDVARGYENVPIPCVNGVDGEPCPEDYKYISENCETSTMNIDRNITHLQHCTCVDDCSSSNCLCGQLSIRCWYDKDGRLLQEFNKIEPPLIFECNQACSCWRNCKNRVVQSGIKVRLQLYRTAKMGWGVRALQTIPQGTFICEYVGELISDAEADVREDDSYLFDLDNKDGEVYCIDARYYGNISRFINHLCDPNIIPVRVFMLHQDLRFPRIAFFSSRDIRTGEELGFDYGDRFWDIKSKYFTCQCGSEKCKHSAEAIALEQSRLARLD
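Step 1: enzyme (final 20 nM) with compound, 15 min RT. Step 2: substrate peptide 500 nM and SAM 20 uM, 2 h RT. Step 3: anti-H3K9me1 antibody and AlphaScreen beads, 10 min, then plate read.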
Numbers stand for hits; i = inactive; ? = inconclusive; nt = no result shown; [ ] = dose if it differs, or a comment. The call rests on the fitted dose curve; in most records, active means well fitted curve in the direction sought with a large enough effect; inconclusive means small, poorly fitted or top-dose-only effect, or another doubt; inactive means no such curve, though single readings can be large; an effect the other way counts as inactive or inconclusive.

SMILES	VDR inhibitor	12-LOX inh	Sfp inh	Glioma ERSR ind	G9a inh
CC(C)CCn1c(O)c(N=Nc2ccccn2)c2ccccc21	i	i	i	i	i
S=C(NCCc1ccccc1)N/N=C/c1ccc(Cl)cc1	i	?	i	i	i
COc1ccc(C(C)=O)cc1CO/N=C/c1ccc(OC(F)F)cc1	nt	i	nt	nt	nt
CCc1ccc(-c2c(C)sc(NC(C)=O)c2C(N)=O)cc1	i	i	50.1µM	i	11.2µM
COc1ccc(NC(=O)c2ccccc2)c([N+](=O)[O-])c1	i	i	i	i	79µM
Cc1cc2n(n1)C(c1ccccc1)Nc1ccccc1-2 (configuration not stated)	i	i	i	i	i
CCc1ccc(C2CC(=O)NC(SCC(=O)OC(C)C)=C2C#N)cc1 (configuration not stated)	i	i	i	i	?
CC(=O)c1cc(NC(=O)c2ccc(C)cc2)c(=O)oc1C	?	i	?	i	18µM
C#CCOc1ccc(C2C(C#N)=C(N)Oc3cc(O)ccc32)cc1 (configuration not stated)	?	28.2µM	i	i	i[0.501 µM]
CCN(CC1CCCO1)C(=O)/C=C/c1ccc(C#N)cc1 (configuration not stated)	nt	i	nt	nt	nt
CCOC(=O)Cc1nnc(SC(C)C(=O)Nc2ccc(F)c(F)c2)n1C (configuration not stated)	nt	i	nt	nt	nt
CC(=O)NS(=O)(=O)c1ccc(NC(=O)CCC(=O)Oc2ccc(C)cc2)cc1	i	i	i	i	i
CC(=O)Nc1ccc(S(=O)(=O)Nc2ccc3c(c2)CCC3)cc1	i	?	i	i	45µM
CC(C)c1noc(C(C)Nc2ccc3oc(C(C)(C)C)nc3c2)n1 (configuration not stated)	nt	i	nt	nt	nt
C=CC(=O)N1C/C(=C/c2ccc(F)cc2)C(=O)/C(=C\c2ccc(F)cc2)C1	10µM	7.94µM	nt	i	nt
O=C(COc1cc2oc(=O)cc(-c3ccccc3)c2cc1Cl)NCc1cccs1	nt	i	nt	nt	nt
COc1cc(OC)c(N(C)S(=O)(=O)c2cccc(C(=O)NCc3cccs3)c2)cc1Cl	nt	10µM	nt	i	nt
COc1ccc(-c2n[nH]c(=S)n2CC(C)C)cc1	i	?	i	i	1µM
Oc1ccc(NC(=S)N=Nc2c(O)[nH]c3ccccc23)cc1	i	?	i	i	50µM
O=C(CCCn1c(=S)[nH]c2ccsc2c1=O)NCCc1ccccc1	i	i	i	i	10µM
Brc1cccc(-c2nc(-c3cccnc3)no2)c1	nt	i	nt	nt	nt
O=C(Nc1cc(F)cc(F)c1)c1ccc(NCCc2ccccc2)c([N+](=O)[O-])c1	i	i	i	i	i
CCCc1cc(C(=O)Nc2sc(C)c(C)c2C(=O)OCC)no1	?	?	15.8µM	i	10µM
N#Cc1ccccc1NC(=O)CSc1ccc([N+](=O)[O-])cn1	i	i	i	i	50.1µM
O=C1CCCC(O)=C1N=Nc1c(Cl)cc(Cl)cc1Cl	i	i	i	i	8.9µM
SMILES	VDR inhibitor	12-LOX inh	Sfp inh	Glioma ERSR ind	G9a inh
FC(F)(F)c1n[nH]c(=S)n1/N=C/c1ccco1	i	i	i	i	3.5µM
COc1ccc(C2C(C#N)=C(N)Oc3cc4c(cc32)OCO4)cc1 (configuration not stated)	i	12.6µM	i	i	?
COc1ccc(CNC(=O)C(C)C)cc1	nt	i	nt	nt	nt
Cn1c(=O)c2c(ncn2Cc2ccc(F)cc2Cl)n(C)c1=O	nt	i	nt	nt	nt
O=C(CCc1ccccc1Cl)NCc1cccc(C(F)(F)F)c1	nt	i	nt	nt	nt
C=CCc1ccccc1OC[C@H](O)CNC(C)C	i	nt	i	i	i[21.5 µM]
Cc1noc(C)c1C(=O)Nc1ccc(S(=O)(=O)N2CCC(C)CC2)cc1	i	i	nt	i	22.4µM
Cc1cc(N2CCN(c3ccccc3)CC2)n2cc(-c3ccccc3)nc2n1	i	i	?	i	i[12.7 µM]
CC1CCCCC1NC(=S)Nc1cccc2cnccc12 (configuration not stated)	nt	i	nt	nt	nt
CCn1c(=O)c(=O)n(CC)c2cc(N3CCCCC3)c(NC(=O)c3ccc(OC)c(OC)c3)cc21	i	i	nt	i	i
CC(C)(C)n1nnnc1C(c1cc2cc3c(cc2[nH]c1=O)OCO3)N1CCN(c2ccccc2)CC1 (configuration not stated)	i	i	i	i	i[2.33 µM]
CCN1C(=NCCc2c[nH]c3ccccc23)N[C@@H](c2ccccc2)[C@H](C(=O)OC)[C@H]1C	i	?	i	i	79.4µM
Nc1nc(-c2ccccc2)cn1/N=C/c1ccccc1	i	i	i	i	50µM
CCCn1c(O)c(N=Nc2ccc3ccccc3n2)c2ccccc21	i	i	i	i	i
CCOc1ccc(OCC)c(NC(=O)C2C3C=CC(O3)C2C(=O)O)c1 (configuration not stated)	nt	?	nt	i	nt
CCS(=O)(=O)c1ccc2oc(=O)c(/C=C(\O)c3ccc(Cl)cc3)nc2c1	i	?	i	i	i
Cc1cc(C)c2nc(NNC(=O)c3ccc(S(=O)(=O)N4CCCC(C)C4)cc3)sc2c1 (configuration not stated)	i	5.6µM	i	i	45µM
COc1ccc(N2CCN(c3nc(NCCc4ccc(OC)c(OC)c4)nc(OC)n3)CC2)cc1	i	i	i	i	11µM
Cc1ccc(N2CCN(S(=O)(=O)c3nnc(NC(=O)c4ccco4)s3)CC2)cc1	i	i	i	i	28µM
Cc1oc(-c2ccccc2)nc1CC(=O)N1CCOCC1(C)C	nt	i	nt	nt	nt
CCOc1ccc(-c2nc(CSCC(=O)NC3CC3)c(C)o2)cc1	i	i	i	i	i[0.0925 µM]
CCc1ccc(/C=C(/C#N)C(N)=S)s1	i	i	i	i	?
O=C(NC1=NCCS1)c1cccc(S(=O)(=O)N2CCCCC2)c1	nt	nt	i	nt	i
Cc1nc2ccc(NC(=O)Cc3cccc(C(F)(F)F)c3)cc2s1	nt	40µM	nt	nt	nt
O=[N+]([O-])c1ccc(Cl)c(S(=O)(=O)Nc2cccc(S(=O)(=O)NC3=NCCC3)c2)c1	79.4µM	?	nt	i	nt
SMILES	VDR inhibitor	12-LOX inh	Sfp inh	Glioma ERSR ind	G9a inh
CC(C)C(=O)NNc1ccccc1	i	i	i	i	i
Cc1cc(-c2n[nH]c(=S)n2/N=C/c2cccs2)n[nH]1	i	?	i	i	0.35µM
CCOC(=O)c1sc(NC(=O)c2cc(-c3ccccc3C)nc3ccccc23)c(C#N)c1C	i	?	45µM	i	1.6µM
COc1cccc(-c2csc(N3CCN(C(=O)C4CCCCC4)CC3)n2)c1	i	i	?	i	14µM
COC(=O)CSc1nc(N2CCOCC2)c2c(c1C#N)CC(C)(C)OC2	i	i	i	i	?
CCCC(=O)N1CCC(N2C(=O)C3(CCCCC3)C2c2ccncc2)CC1 (configuration not stated)	nt	i	nt	nt	nt
O=S(=O)(N/N=C/c1ccc(N2CCOCC2)cc1)c1ccccc1	i	i	i	i	44.7µM
CCC(C)(C)C(=O)Nc1nc2c(s1)C(=O)CC(C)(C)C2	nt	i	nt	nt	nt
CNC(=S)Nc1ccc(C)c(NC(=S)NC)c1	?	i	i	i	28µM
CCCCCCCCCCCCCCCC(=O)N[C@@H](COP(=O)(O)O)C(=O)O	13µM	i[12.5 µM]	i	i	i
CCOC(=O)C1=C(C)NC(=O)CC1c1cc2c(cc1[N+](=O)[O-])OCO2 (configuration not stated)	i	i	?	i	22µM
